Experimental data reported in ChEMBL document CHEMBL3988442, “University of Dundee, Small-Polar-MMV Screening Library” (2021).
About 1,000 (1.4%) of roughly 69,000 compounds showed an effect of 50% or more. The full list was thinned out, with strong results kept by preference.

Test system: Leishmania donovani
Assay: Leishmania intramacrophage assay
Type: functional, organism-based
Set-up: scale not given: in the data most compounds retested in dose-response had high values

CC1c2ncc(Cn3cccn3)n2CCN1S(=O)(=O)C1CC1 (stereo not given)
Percent Effect (30.3 µM, […]): 4.524%

Cc1ccc2oc(CN3CCC(C(=O)O)(n4ccnc4)CC3)c(C)c2c1
Percent Effect (30.3 µM, […]): 21.21%

CN(C)C[C@@H]1C[C@@H]2CN(Cc3nccn3C)CC[C@@H]2N1CC1CC1
Percent Effect (30.3 µM, […]): 27%

CC(=O)N1CCN(c2ncnc3cc4c(cc23)OCCO4)CC1
Percent Effect (30.3 µM, […]): 39.4%

CC(C)C(=O)N1CCN(c2ncnc3cc4c(cc23)OCCO4)CC1
Percent Effect (30.3 µM, […]): 56.87%

CCC(=O)N1CCN(c2ncnc3cc4c(cc23)OCCO4)CC1
Percent Effect (30.3 µM, […]): -95.64%

COc1cc2cc(C(=O)N[C@@H](C)C(=O)O)n(C)c2c(OC)c1OC
Percent Effect (30 µM, 30.03 µM): 2.156%

O=C(c1cccnc1)N1CCc2onc(CN3CCCC3)c2C1
Percent Effect (30.3 µM, […]): 14.82%

Cc1nnc2n1CCN(CC(O)CN1CCC(C)CC1)C2 (stereo not given)
Percent Effect (30.3 µM, […]): 33.92%

CCC(CN1CCCC1)n1cncc1-c1cnn(-c2ccc(F)cc2)c1.Cl (stereo not given)
Percent Effect (30.3 µM, […]): 14.1%

COc1c(C)cnc(CN(C)C2CCOC3(CCOCC3)C2)c1C (stereo not given)
Percent Effect (30.3 µM, […]): 5.753%

COc1c(C)cnc(CN(C)C2CCN(C3CCOCC3)CC2)c1C
Percent Effect (30.3 µM, […]): 38.73%

COc1c(C)cnc(CN(C)C2CCCCC2)c1C
Percent Effect (30.3 µM, […]): 77.94%

CC(Cn1cccn1)C(=O)N1CCCN(Cc2cscn2)CC1 (stereo not given)
Percent Effect (30.3 µM, […]): 10.45%

O=C(c1cccs1)N1CCc2c(nc(N3CCCC3)[nH]c2=O)C1
Percent Effect (30.3 µM, […]): -25.29%

CN(C)C(=O)C1CCN(Cn2nc(-c3ccc(F)cc3)oc2=O)CC1
Percent Effect (30 µM): -5.064%

c1cnnc(N2CCCC(NCc3nc(-c4ccsc4)no3)C2)c1 (stereo not given)
Percent Effect (30.3 µM, […]): 12.92%

CC(NCc1ccncc1)c1ccc(N2CCN(C)CC2)c(F)c1.Cl (stereo not given)
Percent Effect (30.3 µM, […]): -0.6983%

CN1CCN(c2ncc(CNCCCc3cccc(F)c3)cn2)CC1
Percent Effect (30.3 µM, […]): 20.79%

CC(NCc1cnc(N2CCN(C)CC2)nc1)c1ccc(F)cc1 (stereo not given)
Percent Effect (30.3 µM, […]): 58.55%

Cc1ccc2c(c1)C(NCc1nccn1Cc1ccccc1)CCCO2 (stereo not given)
Percent Effect (30.3 µM, […]): 23.59%

Cc1ccc2c(c1)OCCCC2NCc1nccn1CC(C)C (stereo not given)
Percent Effect (30.3 µM, […]): 9.865%

c1ccc(Cn2ccnc2CNC2CCCOc3ccccc32)cc1 (stereo not given)
Percent Effect (30.3 µM, […]): 4.41%

Cc1ccc2c(c1)OCCCC2NCc1nccn1Cc1ccccc1 (stereo not given)
Percent Effect (30.3 µM, […]): 50.6%

Cn1ccnc1CNC1CCCOc2c1ccc1ccccc21 (stereo not given)
Percent Effect (30.3 µM, […]): 20.1%

Cc1cccc2c1OCCCC2NCc1nccn1Cc1ccccc1 (stereo not given)
Percent Effect (30.3 µM, […]): 82.89%

Cc1noc([C@@]23CCO[C@@H]2CCN(C(=O)CCC(C)C)C3)n1
Percent Effect (30.3 µM, […]): -4.868%

COCCN(CCC#N)S(=O)(=O)c1ccc(F)cc1Cl
Percent Effect (30.3 µM, […]): -7.04%

Cc1nc(CNC(=O)Cn2nc(-c3ccc(F)cc3)oc2=O)cs1
Percent Effect (30 µM, 30.03 µM): -4.773%

COc1ccc(-c2cn(CCSc3ncn[nH]3)nn2)cn1
Percent Effect (30.3 µM, […]): 35.9%

Cc1nn(C)c(C)c1CN(C(=O)c1cc(Cl)c[nH]c1=O)C(C)C
Percent Effect (30.3 µM, […]): 14.01%

Cc1ncc2c(n1)CCCC2NC(=O)c1ccc(Cn2cccn2)cc1 (stereo not given)
Percent Effect (30.3 µM, […]): 26.01%

CCCn1nc(C)c2c(C(F)F)cc(=O)n(CC(=O)O)c21
Percent Effect (30.3 µM, […]): 18.18%

Cc1nn(CC(F)F)c2c1c(C(F)F)cc(=O)n2CC(=O)O
Percent Effect (30.3 µM, […]): -4.895%

COC(=O)Cn1c(=O)cc(C(F)F)c2c(C)nn(CC(F)F)c21
Percent Effect (30.3 µM, […]): 51.48%

CC1(C)CN(C(CNS(C)(=O)=O)c2ccc(Cl)cc2)CCO1 (stereo not given)
Percent Effect (30.3 µM, […]): 30.45%

O=C(Cc1ccc(F)cc1)N1CCn2c(Cn3cncn3)cnc2C1
Percent Effect (30.3 µM, […]): 5.226%

CCc1nc2n(n1)CC(NCc1nc(-c3ccccn3)no1)CC2 (stereo not given)
Percent Effect (30 µM): -15.89%

CC(=O)N1CC(C(=O)N2CCCC(Cn3ccnc3C)C2)C1 (stereo not given)
Percent Effect (30.3 µM, […]): 46.71%

Cc1nccn1CC1CCCN(C(=O)Cc2ccsc2)C1 (stereo not given)
Percent Effect (30.3 µM, […]): 72.54%

Cc1noc(C)c1CC(=O)N1CCCC(Cn2ccnc2C)C1 (stereo not given)
Percent Effect (30.3 µM, […]): 14.7%

COc1ccc(CN2CCN(S(=O)(=O)c3cc(C(=O)O)cs3)CC2)cc1
Percent Effect (30.3 µM, […]): 15%

Cn1cc(C(=O)N2CC[C@@H]3[C@@H]2CCN3c2ccccn2)cn1
Percent Effect (30.3 µM, […]): 28.1%

CC(=O)NCCCOc1c(C)cccc1Cl
Percent Effect (30.3 µM, […]): 16.58%

Cc1ccc(C(=O)N2CCC3(CCC(=O)N(CCN(C)C)C3)CC2)nc1
Percent Effect (30.3 µM, […]): 0.8363%

CCN1CCCC1Cn1ccc2ccc(C(=O)OC)cc2c1=O (stereo not given)
Percent Effect (30.3 µM, […]): -29.19%

CCc1ccc2nc(NCC(O)CO)cc(C)c2c1 (stereo not given)
Percent Effect (30.3 µM, […]): 21.82%

CCc1ccc2nc(NCCOCCO)cc(C)c2c1
Percent Effect (30.3 µM, […]): 19.28%

CCc1ccc2nc(NCCCN(CCO)CCO)cc(C)c2c1
Percent Effect (30.3 µM, […]): 97.87%

CCc1ccc(CN2Cc3nccn3CC(Cn3cncn3)C2)o1.O=C(O)C(F)(F)F (stereo not given)
Percent Effect (30.3 µM, […]): 27.46%
